Experimental data reported in PubChem BioAssay (NCATS).
Results filed as inconclusive are left out. Unmarked numbers belong to inactive results. The source made the active and inactive calls. The call rests on the fitted dose curve; in most records, active means well fitted cell-killing curve with a large enough effect; inconclusive means small, poorly fitted or top-dose-only effect, or effect the other way; inactive means no such curve, though single readings can be large or run the other way.

Experiment: Quantitative High-Throughput drug screen in 47 multiple myeloma cell lines against the NCATS MIPE library collection: KMS12PE_JCRB cell viability assay (AID 1918972); further: nearly all actives have a fitted effect of over 30% in size
Settings: KMS12PE myeloma viability, CellTiter-Glo ATP, 48 h; series mostly up to 45.8 µM; viability: at the top concentration
Outline: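 Luminescent ATP measurement with CellTiter-Glo gives viability, scaled between DMSO-only wells (100%) and media-only wells (0%). Cells, 500 per well, faced library compounds for 48 hours at 37C.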
Potency means the concentration at half of the fitted maximal effect.

| Compound | viability | Potency |
| --- | --- | --- |
| Nc1cccc2c1C(=O)N(C1CCC(=O)NC1=O)C2=O (configuration not stated) | 112% | – |
| COc1cc(OC)c(NC(=O)Nc2cc(C)on2)cc1Cl | 98.9% | – |
| COC(=O)[C@@H]1[C@H]2C[C@@H]3c4[nH]c5ccccc5c4CCN3C[C@@H]2CC[C@@H]1O | 104% | – |
| C#Cc1cccc(Nc2ncnc3cc(OCCOC)c(OCCO)cc23)c1 | – | 1.48 µM (active) |
| C[N+](C)([O-])CCNc1ccc(NCC[N+](C)(C)[O-])c2c1C(=O)c1c(O)ccc(O)c1C2=O | 127% | – |
| C=C1CCC2[C@](C)(CO)C(O)CC[C@]2(C)C1CC=C1C(=O)OCC1O (some centres not stated) | 103% [at 92.2 µM] | – |
| O=C1c2c(O)cccc2[C@@H]([C@@H]2O[C@H](CO)[C@@H](O)[C@H](O)[C@H]2O)c2cc(CO)cc(O)c21 | 118% | – |
| C[C@@H]1C(=O)O[C@H]2CC34[C@H]5C[C@@H](C(C)(C)C)C36[C@H](OC(=O)[C@@H]6O)O[C@@]4(C(=O)O5)[C@]21O (some centres not stated) | 124% | – |
| CCCNC(=O)[C@H]1O[C@H]1C(=O)N[C@H](C(=O)N1CCC[C@@H]1C(=O)OC)C(C)CC (some centres not stated) | – | 6.62 µM (active) |
| CC(=O)O[C@H]1C[C@@H]2CC[C@H]3[C@H]4C[C@H]([N+]5(C)CCCCC5)[C@@H](OC(C)=O)[C@@]4(C)CC[C@@H]3[C@@]2(C)C[C@H]1[N+]1(C)CCCCC1 | 130% | – |
| CCN(CC)CCCCNc1ncc2c(n1)N(C)C(=O)N(c1c(Cl)c(OC)cc(OC)c1Cl)C2 | 139% | – |
| Cc1cc(-c2nnc3n2CCCCC3)c(C)n1-c1ccccc1 | – | 20.9 µM (active) |
| COc1cc(CCc2cc(NC(=O)c3ccc(N4C[C@@H](C)N[C@@H](C)C4)cc3)n[nH]2)cc(OC)c1 | – | 16.6 µM (active) |
| NC(=O)c1ncn([C@@H]2O[C@H](CO)[C@@H](O)[C@@H]2O)c1O | 113% | – |
| CC(O)(C#Cc1ccc2c(c1)N(c1nc(N)ncc1Cl)CC2)c1nccs1 (configuration not stated) | – | 13.2 µM (active) |
| CC(=O)N1CCN(c2ccc(OCc3nn(C)c(C)c3-c3cccc4c(CCCOc5cccc6ccccc56)c(C(=O)O)n(Cc5cccnc5)c34)cc2)CC1 | – | 0.469 µM (active) |
| NC1=N[C@H]2[C@H](CS[C@H]2CCCCC(=O)O)N1 | 105% [at 23.2 µM] | – |
| C[C@H](CCC(=O)O)[C@H]1CC[C@H]2[C@@H]3[C@H](O)C[C@@H]4C[C@H](O)CC[C@]4(C)[C@@H]3CC[C@]12C | 80.2% | – |
| CN(C)CC(=O)N1CCC(c2ccc(NC(=O)c3ncc(C#N)[nH]3)c(C3=CCCCC3)c2)CC1 | – | 5.26 µM (active) |
| CNC(=O)c1cccc(-c2ccc3c(N4CCOC[C@H]4C)nc(N4CCOC[C@H]4C)nc3n2)c1 | – | 0.469 µM (active) |
| CC[C@H]1OC(=O)[C@H](C)[C@@H](O[C@H]2C[C@@](C)(OC)[C@@H](O)[C@H](C)O2)[C@H](C)[C@@H](O[C@@H]2O[C@H](C)C[C@H](N(C)C)[C@@H]2O)[C@](C)(OC)C[C@@H](C)C(=O)[C@H](C)[C@@H](O)[C@]1(C)O | 95.4% | – |
| COc1cc(C[C@@H](CO)[C@H](CO)Cc2ccc(O)c(OC)c2)ccc1O | – | 3.72 µM (active) |
| COC(=O)[C@@H]1CC2=CC(=O)CC[C@]2(C)[C@@]23O[C@@H]2C[C@@]2(C)[C@H](CC[C@@]24CCC(=O)O4)[C@@H]13 | 112% | – |
| CC1=C(C(=O)Nc2cc3cn[nH]c3cc2F)C(c2ccc(Cl)cc2F)N=C(c2ccnc(Cl)c2)N1 (configuration not stated) | – | 16.6 µM (active) |
| C=C1C(=CC=C2CCC[C@]3(C)[C@@H]([C@H](C)CCCC(C)(C)O)CC[C@@H]23)C[C@@H](O)C[C@@H]1O | – | 6.62 µM (active) |
| COC1=C(OC)C(=O)C(CC=C(C)CCC=C(C)CCC=C(C)CCC=C(C)CCC=C(C)CCC=C(C)CCC=C(C)CCC=C(C)CCC=C(C)CCC=C(C)C)=C(C)C1=O | 108% | – |
| CC(=O)O[C@H]1C[C@@H]2CC[C@H]3[C@H]4C[C@H]([N+]5(C)CCCCC5)[C@@H](OC(C)=O)[C@@]4(C)CC[C@@H]3[C@@]2(C)C[C@H]1N1CCCCC1 | 135% | – |
